High-throughput results from PubChem BioAssay.
Most compounds without a hit are left out; they make up all but 11% or so of the library.
ALDH1A1 block = qHTS Assay for Inhibitors of Aldehyde Dehydrogenase 1 (ALDH1A1); Aldehyde dehydrogenase 1A1 (Homo sapiens), P00352; AID 1030, 2008; actives 7.3% (n = 220,000); Potency, µM (doses to about 75.3 µM), hits mostly inhibitors; Purified ALDH1A1, NADH fluorescence, propionaldehyde substrate
HPGD block = qHTS Assay for Inhibitors of HPGD (15-Hydroxyprostaglandin Dehydrogenase) | 15-hydroxyprostaglandin dehydrogenase [NAD(+)] (Homo sapiens), P15428 | purified HPGD, NADH fluorescence kinetic, PGE2 substrate | Potency, µM, usual class: inhibitors | actives 4.3% (n = 150,000)
Target sequence (P15428 whole entry, looked up): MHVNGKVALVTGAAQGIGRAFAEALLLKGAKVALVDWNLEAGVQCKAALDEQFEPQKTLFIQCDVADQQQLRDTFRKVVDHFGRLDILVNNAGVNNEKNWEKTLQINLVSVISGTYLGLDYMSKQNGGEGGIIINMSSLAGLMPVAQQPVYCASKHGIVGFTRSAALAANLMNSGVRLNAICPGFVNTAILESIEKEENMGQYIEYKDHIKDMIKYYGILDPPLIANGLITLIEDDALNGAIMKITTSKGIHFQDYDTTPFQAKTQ
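20 nM HPGD preincubated 15 min at room temperature with compound in 50 mM Tris-HCl pH 8, 0.01% Tween 20. Started with 1 mM NAD+ and 30 uM prostaglandin E2; NADH fluorescence (360/450 nm) read 5 times over 30-s intervals, last minus first.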
PNC inhibitor = High Content Assay for Compounds that inhibit the Assembly of the Perinucleolar Compartment | PC3M PTB-GFP, PNC prevalence imaging, 16 h; stronger effect = lower value | activity change (PNC), negative = inhibition, % at 10 µM | actives 3.1% (n = 140,000) | AID 2417, 2010;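 active means readout at or below -70, meaning at least 70% loss of cells showing the perinucleolar compartment, a nuclear body marking cancer cells; inconclusive means readout between -30 and a set limit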
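Compounds are pinned in duplicate onto adhered PC3M cells stably expressing GFP-tagged PTB and incubated 16 h at 37 C. Cells are then fixed, nuclei stained with Hoechst, and PNC-positive cells counted.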
Hits are given with their value; - = inactive; ? = inconclusive; . = no result given; [ ] = remark or other dose. Unless noted, the call rests on the fitted dose curve; in most records, active means well fitted inhibition curve with a large enough effect (not every such curve was filed as active); inconclusive means small, poorly fitted or top-dose-only effect, or another doubt; inactive means no such curve, though single readings can be large or run the other way.

SMILES	ALDH1A1 block	HPGD block	PNC inhibitor
CCOC(=O)C1CN(S(C)(=O)=O)c2cc(CC(=O)OC)ccc2O1 (stereo not drawn)	-	.	.
C=CCn1cc(C(=O)OCC)c(=O)c2ccc(F)cc21	-	.	.
O=C(O)c1cccc2c1C(=O)c1cccc3snc-2c13	-	.	.
O=C(/C=C1\NC2(CCCC2)Cc2ccccc21)C(=O)N/N=C/c1ccccc1O	4.5µM	-	-
O=C(O)c1ccccc1C(=O)NNc1ccc(F)cc1	7.9µM	?	-
CCCCCC(=O)NNC(=O)Cc1ccc([N+](=O)[O-])cc1	-	.	.
Nc1sc2c(c1C(=O)NC1CCS(=O)(=O)C1)CCC2 (stereo not drawn)	?	-	-
Cc1sc2nc(SCC(=O)NCc3ccco3)n(-c3ccccc3)c(=O)c2c1C	-	-	-84
CCCC(=O)Nc1ccccc1NC(=O)c1ccc(OC(C)=O)cc1	-	.	.
Cc1occc1-c1nnc(SCC(=O)Nc2ccccc2)n1CCc1ccccc1	-	-	?
COc1cc(OC)c(S(=O)(=O)NC(C)C)cc1S(=O)(=O)NC(C)C	-	.	.
COc1ccc(C(=O)/C=C/Nc2ccc(S(=O)(=O)Nc3cccc(C(C)=O)c3)cc2)cc1	?	?	-
COC(=O)c1ccc(C2C(C#N)=C(N)Oc3cc(C)n(C)c(=O)c32)cc1 (stereo not drawn)	25µM	-	-
CC(=O)Nc1cccc(NC(=O)CSc2nnnn2C)c1	-	-	-
CCn1cc(-c2csc(N)n2)c(C)n1	-	.	.
C=C1C[C@@]23C[C@@]1(O)CCC2[C@@]12C=CC(O)[C@](C)(C(=O)O1)C2C3C(=O)O (stereo partly drawn)	-	-	.
Cc1cc(C)n2nc(C(=O)OCC(=O)c3c[nH]c4ccccc34)nc2n1	-	.	.
CCCCN(CC)Cc1ccc(CNC(=O)Nc2ccccc2)o1	-	-	-
O=C(COC(=O)c1cc(=O)[nH]c(=O)[nH]1)NCc1ccccc1	-	.	-
Cc1ccccc1-n1c(=O)cc(N2CCC3(CC2)OCCO3)[nH]c1=O	-	-	-118.9
COC(=O)C1=C(C(=O)OC)[C@@H]2N(C)c3ccc(OC)cc3[C@@]23C[C@@H](C(=O)OC)N(S(=O)(=O)c2cccs2)C3=N1	-[13.5 µM]	-	.
O=C(c1ccccc1Cl)N1CCc2ccccc2C1	?	4.5µM	-
Cc1c(-c2ccccn2)c(=O)[nH]n1-c1ccc(F)cc1	-	.	.
C=CCn1c(/N=C/c2ccc(N(C)C)cc2)nc2ccccc21	-	.	?
CCCCCCCCCC(=O)NNC(=O)c1c(O)c2ccccc2n(CCC)c1=O	-	.	.
SMILES	ALDH1A1 block	HPGD block	PNC inhibitor
Oc1ccc(Br)cc1-c1cc(-c2ccccc2)n[nH]1	-	25µM	-
CN(C)S(=O)(=O)c1cccc(NC(=S)Nc2cccc3cnccc23)c1	7.9µM	.	.
Cc1ccc(-c2c[nH]c(=S)n2-c2ccccc2F)cc1	2µM	.	.
CCN(CC(=O)Nc1cccc(Br)c1)Cc1nc2ccccc2c(=O)[nH]1	?	-	-
COc1cc(OC)nc(NC(=S)NC(=O)c2ccccc2)n1	-	-	-
CSc1nc(/C=C2\C=Nc3ccccc32)c(O)n1C	-	35.5µM	-
COc1ccc(C2N=C(c3ccccc3)C(C)(C)N2O)cc1 (stereo not drawn)	-	-	?
C#CC1(NC(=O)NC(C)C)CCCCC1	-	.	.
O=C(c1ccco1)N1CCN(C2CC(=O)N(c3ccc4c(c3)OCO4)C2=O)CC1 (stereo not drawn)	?	-	-
CCCCn1c(/N=C/c2ccc(N(C)C)cc2)nc2ccccc21	2.8µM	-	-
CC1CCN(Cc2c(O)ccc3c2O/C(=C\c2ccco2)C3=O)CC1	25µM	-	-
O=C(CN1CCCCC1)Nc1ccc(NC(=O)c2ccccc2Cl)cc1Cl	?	?	-
O=C1CC(SC2=NCCS2)C(=O)N1c1ccc(Cl)cc1 (stereo not drawn)	?	-	-
O=C(CSc1ccc(Cl)cc1)NCc1ccco1	-	.	.
COc1ccc(NC(=O)c2nn(C34CC5CC(CC(C5)C3)C4)cc2[N+](=O)[O-])cc1	0.282µM	-	-
Cc1cccc(N=N/C(=C\O)C(=O)c2cccs2)c1	8.9µM	.	.
CC(=O)Nc1ccc(S(=O)(=O)Nc2nc3ccccc3nc2-n2ccc(=NC(=O)c3ccc(F)cc3)cc2)cc1	-	.	.
CCCn1c(N/N=C(C)\C=C\c2ccccc2)nc2c1c(=O)[nH]c(=O)n2C	-	.	.
O=C(NCc1ccccn1)c1cccc(NS(=O)(=O)c2ccccc2F)c1	1.3µM	-	-
CO[C@@H]1/C=C\CC(=O)N2CCC[C@@H]2C(=O)OC[C@H](C)C(=O)OC[C@H]1C	-[13.5 µM]	.	.
NC(=O)CC[C@@H]1NC(=O)[C@H](CO)NC(=O)c2cc([N+](=O)[O-])cc(I)c2NCC[C@@H](C(N)=O)NC(=O)[C@H](Cc2ccc(O)cc2)NC1=O	3.55µM	-	-
N#CCCN(Cc1cccnc1)C(=S)NCc1ccco1	17.8µM	.	.
CN(C)/C=C/c1onc(-c2c(F)cccc2Cl)c1C#N	3.55µM	.	.
O=C(c1ccco1)N1CCN(C(=O)C2Cc3ccccc3CN2S(=O)(=O)c2ccc(F)cc2)CC1 (stereo not drawn)	?	-	-
N#Cc1c(NC(=O)CSc2nc(N)cc(=O)[nH]2)sc2c1CCCCCC2	-	-	-
